The text below walks through data of PubChem BioAssay (NCATS).

The structures appear in SMILES notation. Inconclusive results are not listed. Active and inactive are the calls of the source. Calls come from the whole dose curve; as a rule, active = well fitted curve in the direction sought with a large enough effect in the signal ratio, with a control signal flat (not every such curve was filed as active); inconclusive = small, poorly fitted or top-dose-only effect, or effect the other way, or a change in a side signal; inactive = no such curve, though single readings can be large or run the other way; the % refers to the signal ratio.

This test deals with Peroxisome proliferator-activated receptor gamma (Homo sapiens) (UniProt P37231). Put plainly: qHTS assay for small molecule agonists of peroxisome proliferator-activated receptor gamma signaling (AID 588536). Conditions: HEK293 PPARg-UAS-bla, beta-lactamase ratio, 16 h, percent of rosiglitazone response, DMSO as zero; series mostly up to 76.7 µM. The source says: NIH Chemical Genomics Center [NCGC] U.S. Environmental Protection Agency [EPA] National Institutes of Environmental Health Sciences [NIEHS] National Toxicology Program [NTP] NCGC Assay Overview The Peroxisome proliferator-activated receptors (PPARs) are lipid-activated transcription factors of the nuclear receptor superfamily with three distinct subtypes namely PPAR alpha, PPAR delta (also called PPAR beta) and PPAR gamma. All these subtypes heterodimerizes with Retinoid X receptor (RXR) and these heterodimers regulate transcription of various genes. PPAR-gamma (glitazone receptor) agonists have been used in the treatment of type 2 diabetes and dyslipidaemia. It is involved in the regulation of glucose and lipid metabolism. PPAR-gamma activates certain genes like Paraoxonase 1 which is responsible for hydrolyzing organophosphates. PPAR-gamma agonists may also be therapeutically important in the treatment of coronary artery disease, obesity and cancer and atherosclerosis.
Peroxisome proliferator-activated receptor gamma (Homo sapiens), sequence (P37231 whole entry, looked up): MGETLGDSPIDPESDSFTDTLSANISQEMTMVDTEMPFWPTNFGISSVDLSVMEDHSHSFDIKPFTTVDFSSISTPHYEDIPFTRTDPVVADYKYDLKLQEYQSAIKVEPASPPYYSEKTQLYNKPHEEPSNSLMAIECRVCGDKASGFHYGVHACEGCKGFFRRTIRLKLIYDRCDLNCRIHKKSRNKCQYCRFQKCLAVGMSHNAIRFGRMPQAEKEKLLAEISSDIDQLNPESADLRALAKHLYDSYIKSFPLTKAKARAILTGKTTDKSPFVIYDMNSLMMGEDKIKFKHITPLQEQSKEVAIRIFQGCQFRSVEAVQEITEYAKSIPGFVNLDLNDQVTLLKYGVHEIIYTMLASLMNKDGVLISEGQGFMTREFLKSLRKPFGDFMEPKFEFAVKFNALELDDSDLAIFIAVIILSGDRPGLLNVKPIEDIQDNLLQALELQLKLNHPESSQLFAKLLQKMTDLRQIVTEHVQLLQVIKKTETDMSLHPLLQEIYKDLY
NCGC Assay Protocol Summary Using a beta-lactamase reporter-gene under control of Peroxisome Proliferator-Activated-gamma (PPAR-gamma) response element, a cell-based assay [GeneBLAzer PPAR-gamma-UAS-bla assay developed by Invitrogen] was used to measure PPAR-gamma ligands signaling. GeneBLAzer PPAR-gamma-UAS-bla-HEK293 cells were used with assay medium containing 1% charcoal/dextran treated FBS. The assay was performed in clear bottom black Greiner 1536-well plates. Rosiglitazone was used in the screen as the positive control. Library compounds were measured for their ability to stimulate the reporter gene activity. Compounds were screened in a titration series in 1536-well format. The fluorescence intensity (405 nm excitation, 460/530 nm emission) was measured using an EnVision plate reader. Data was normalized relative to Rosiglitazone control (2 uM, 100%), and DMSO only wells (basal, 0%). Concentration-response titration points for each compound were fitted to the Hill equation yielding concentrations of half-maximal stimulation (EC50) and maximal response (efficacy) values. qHTS protocol for PPAR-gamma beta-lactamase assay in agonist mode [Step] [Parameter] [Value] [Description] 1. Reagent; 6 uL; 3000 cells/well 2. Incubation; 37 C for 6 - 6.5 hrs 3. Compounds; 23 nL; 0.59 nM to 92 uM 4. Controls (Rosiglitazone); 23 nL, - One column with dose response, start 19 uM, 1:3 dilutions in duplicates - Final concentrations of 2 uM and 0.5 uM in two columns 5. Incubation; 37 C for 16 hrs 6. Detection reagent; 1 uL of CCF4-dye 7. Incubation; RT for 2 hrs 8. Detection; Fluorescence; Envision plate reader
On to `Cc1ccc(N)cc1[N+](=O)[O-]`, for which the result was inactive.

With `C=C(C#N)C(=O)OCC`, the result was inactive.

Take `C=Cc1cccc(C)c1`: the result was inactive.

On to `Nc1ccccc1O`, for which the result was inactive.

With `c1ccc2ncccc2c1`, the result was inactive.

`Cc1ccc(S(N)(=O)=O)cc1`: the outcome was inactive.

For `c1ccc(CSCc2ccccc2)cc1`, the result was inactive.

With `CC(=O)Nc1cccc(C)c1`, the outcome was inactive.

With `Cc1ccc2ccc3cccc4ccc1c2c34`, the result was inactive.

In the case of `CC(C)OCC1CO1` (stereo not given), the outcome was inactive.

For `c1ccc(SCCSc2ccccc2)cc1`, the result was inactive.

As for `C=CC(=O)OCCCCCCOC(=O)C=C`, the result was inactive.

As to `CC(C)COC(=O)COc1cc(Cl)c(Cl)cc1Cl`, the outcome was inactive.

`N=C1C=CC(=C(c2ccc(N)cc2)c2ccc(N)cc2)C=C1`: the result was inactive.

Consider `c1c[nH]cn1`, for which the result was inactive.

Turning to `Nc1cnn([C@@H]2O[C@H](CO)[C@@H](O)[C@H]2O)c(=O)n1`, the result was inactive.

As to `O=CC(=O)c1ccccc1`, the outcome was inactive.

As for `CC(=O)CC(=O)Nc1ccccc1`, the outcome was inactive.

Consider `Nc1cc(C(=O)O)c(O)c(S(=O)(=O)O)c1`, for which the result was inactive.

As to `C=CC(C)(O)CCCC(C)CCCC(C)CCCC(C)C` (stereo not given), the outcome was inactive.

Regarding `OC1CCCCC1`, the outcome was inactive.

Consider `Cc1c(C(=O)O)c(O)cc2c1C(=O)c1c(O)c([C@H]3O[C@H](CO)[C@@H](O)[C@H](O)[C@H]3O)c(O)c(O)c1C2=O`, for which the result was inactive.

Consider `OCC(CO)(CBr)CBr`, for which the result was inactive.

As to `OCC(CBr)(CBr)CBr`, the result was inactive.

For the molecule `NC(=O)Nc1nc2ccccc2[nH]1`, the result was inactive.

For `N[C@@H](Cc1ccccc1)C(=O)O`, the outcome was inactive.

For `CC(=O)OC1CC(C)OC(C)O1` (stereo not given), the outcome was inactive.

Regarding `O=[N+]([O-])c1ccccc1Nc1ccccc1`, the result was inactive.

Take `Nc1cc([N+](=O)[O-])ccc1O`: the outcome was inactive.

With `CCCCC(CC)COC(=O)COc1ccc(Cl)cc1Cl` (stereo not given), the outcome was inactive.

Turning to `O=C(Cl)c1ccc([N+](=O)[O-])cc1`, the outcome was inactive.

In the case of `CC(=O)OC(C(=O)c1ccccc1)c1ccccc1` (stereo not given), the result was inactive.

Regarding `CC(C)S`, the result was inactive.

In the case of `Oc1c(Cl)cc(Cl)c(Cl)c1Cl`, the result was inactive.

With `Cc1cc2nc(N)sc2cc1C`, the result was inactive.

Regarding `CC(CCC(=O)O)(c1ccc(O)cc1)c1ccc(O)cc1`, the result was inactive.

`CCOC(=O)C1OC1c1ccccc1` (stereo not given): the outcome was inactive.

With `O=c1[nH]ncc2ccccc12`, the result was inactive.

For `O=[N+]([O-])c1ccc(F)cc1F`, the result was inactive.

As to `Oc1cc2c(cc1O)[C@H]1c3ccc(O)c(O)c3OC[C@@]1(O)C2`, the outcome was inactive.
